# Shn3 inh set2 = Schnurri-3 reporter inhibition in Clone20 osteoblasts. 360,000 tested, 0.52% active. inhibition, % at 12.5 µM. Clone20 osteoblast Shn3 3'UTR firefly luciferase, 24 h;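 active means mean inhibition of at least 75% with every replicate also reaching 75%; inconclusive means mean inhibition at least 75% but some replicate below; inactive means mean inhibition below 75%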;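 further: 0% = median of neutral control wells and 100% = pilot-screen positive control compound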
# KKLEB cytotox = reduces viability of KKLEB cystic fibrosis airway cells; 360,000 tested, 0.36% active; KKLEB CF airway cells viability, ATPlite luminescence, overnight; hits give low values; cells stimulated with P. aeruginosa culture filtrate; activity change (cytotoxicity), % at 5 µM;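 active means corrected activity change at or below -50% at 5 µM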
# MITF TRPM1 inh = reduces MITF-dependent TRPM1 promoter luciferase signal. 330,000 tested, 0.83% active. SK-MEL-5 TRPM1 promoter luciferase, 24 h. inhibition, % at 12.5 µM;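 active means mean inhibition across replicates of 60% or more, whatever share of single replicates reaches that level; inconclusive means some that reach 60%, reason not given; inactive means mean inhibition across replicates below 60%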
# HIF-2a block = blocks HIF-2a reporter activity. 786-0 RCC cells HIF-2a reporter, luciferase luminescence, overnight. inhibition, % at 18.8 µM. 360,000 tested, 0.72% active. AID 624352;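 active means inhibition of the luminescence signal of 40% or more relative to plate controls, in a single-dose primary screen at 18.75 µM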
# CF NFkB inh = cystic fibrosis NF-kB activation inhibition; AID 588850; 360,000 tested, 0.86% active; KKLEB NF-kB-GFP reporter, PAF-induced, GFP fluorescence overnight; inhibition, % at 5 µM;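 active means at least 50% inhibition at 5 µM, scaled per plate between neutral and stimulator controls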;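 further: PAF is a Pseudomonas aeruginosa culture filtrate used as stimulus; plate controls were PAF-stimulated DMSO wells for no effect and unstimulated DMSO wells for full effect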
# Peg3 prom inh = inhibitors of Peg3 promoter. HeLa PEG-Prom luciferase reporter, luminescence, overnight. inhibition, % at 20 µM. 360,000 tested, 1.7% active. AID 588405;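 active means inhibition of at least 50% at 20 µM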
# CF NFkB conf = CF NF-kB inhibition confirmation, single concentration; AID 602472; 1,300 tested, 64% active; KKLEB CF airway cells, PAF-induced NF-kB-GFP fluorescence, overnight; shares compounds with CF NFkB inh; inhibition, % at 5 µM; in the data active means inhibition above about 40%;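 further: stimulus PAF is a Pseudomonas aeruginosa filtrate and not platelet activating factor; plate controls were DMSO wells with stimulus for no effect and unstimulated DMSO wells for full effect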
# Mdm2 MdmX conf = confirmation of inhibitors of human Mdm2/MdmX interaction, set 2. shares compounds with HIF-2a block. SaOS-2 split-luciferase Mdm2/MdmX complementation, luminescence. inhibition, % at 8 µM. 740 tested, 99% active;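 active means mean inhibition of the luminescence signal across two replicates at or above 26 percent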
# HIF-2a conf = confirmation of HIF-2a inhibitors | shares compounds with HIF-2a block | 786-0 RCC cells, HIF-2a luciferase reporter luminescence, overnight | inhibition, % at 18.8 µM | 1,800 tested, 56% active | AID 651580;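 active means mean inhibition across four replicates of at least 40 percent at the single tested concentration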
# HIF-1a cs = inhibits HIF-1a reporter, a counter-screen for HIF-2a inhibitors; shares compounds with HIF-2a block; MiaPaCa-2 HIF-1a luciferase reporter, desferoxamine, overnight; inhibition, % at 18.8 µM; 1,800 tested, 72% active; AID 651589;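 active means mean inhibition of the reporter signal across four replicates at the single tested dose of 50% or more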
# * hit, by the source's call; ? = inconclusive; / = no result shown. Compounds with a hit are over-represented: about 2.8% of the library has one in this group of screens.
SMILES,Shn3 inh set2,KKLEB cytotox,MITF TRPM1 inh,HIF-2a block,CF NFkB inh,Peg3 prom inh,CF NFkB conf,HIF-2a conf,HIF-1a cs,others
COc1ccc(S(=O)(=O)N(C)C[C@@H]2Oc3c(NS(C)(=O)=O)cccc3C(=O)N([C@@H](C)CO)C[C@H]2C)cc1,-9.7,-7.7,13.0,10.3,-3.5,-7.2,/,/,/,
NC(=O)Cn1c(=O)n(CCC(=O)Nc2ccc(F)cc2)c(=O)c2sccc21,-2.3,-8.4,-5.4,0.2,3.1,5.0,/,/,/,
COc1cc2cc3c(N)c(C(=O)NCc4ccco4)sc3nc2cc1OC,-25.4,-6.8,-51.4,-8.8,-5.2,-67.1,/,/,/,
Cc1ccc(NC2CCCN(C(=O)c3cc4ncccn4n3)C2)cc1C (stereo not drawn),-15.8,2.0,-15.5,4.1,-11.9,15.6,/,/,/,
CC1(C)C=Cc2c(ccc3c2OC[C@H](c2ccc(O)cc2O)C3)O1,-15.1,10.4,-45.5,-205.1,1.0,-268.7,/,/,/,
CCCCN(CC)Cc1ccc(CNC(=S)Nc2c(C)cc(C)cc2C)o1,-17.5,-0.2,0.1,12.3,-8.3,6.4,/,/,/,
O=C1C=CC2C3C(=O)N(c4ccccc4)C(=O)C3C1N2Cc1ccccc1 (stereo not drawn),?,-17.4,95.8*,85.6*,80.3*,102.1*,-178.0,97.6*,104.2*,
CCCn1c(N2CCC(Cc3ccccc3)CC2)nc2c1c(=O)[nH]c(=O)n2C,15.7,-12.5,9.3,28.5,13.2,9.2,/,/,/,
c1csc(CNc2ncnc3ccc(-c4ccoc4)cc23)c1,7.7,-6.9,-6.8,3.9,76.6*,-10.9,92.2*,/,/,
COc1ccccc1NS(=O)(=O)c1cccc(-n2c(O)c(C=Nc3ccccc3C(=O)O)c3ccccc3c2=O)c1,-28.7,15.0,22.7,26.7,85.6*,33.9,92.8*,/,/,
O=C(c1nnsc1S(=O)c1ccc(Cl)cc1)N1CCOCC1 (stereo not drawn),94.2*,-5.7,87.7*,28.3,83.5*,101.3*,105.2*,/,/,Mdm2 MdmX conf=102.2*
COc1cc(OC)cc(-n2nnnc2SCC(=O)N2CCCC2)c1,13.4,1.3,3.8,-10.5,-10.9,21.2,/,/,/,
CCc1nc2ccc(C(=O)Nc3cccc(OCC(=O)N(C)C)c3)cn2c1N(C)Cc1cc2ccccc2s1,9.0,-10.2,/,-18.5,52.6*,72.8*,13.6,/,/,
Cn1nnnc1Sc1ncnc2scc(-c3cccc(S(C)(=O)=O)c3)c12,60.3,-14.0,77.9*,63.4*,52.1*,100.1*,17.5,31.9,65.7*,
C=CCN1c2ccccc2[C@]23C[C@@H](C(=O)OC)N(C(=O)c4ccc(Br)cc4)C2=NC(C(=O)OC)=C(C(=O)OC)[C@H]13,41.2,-30.5,-6.4,-11.7,70.7*,74.2*,58.1*,/,/,Mdm2 MdmX conf=96.5*
COc1cc(C)ccc1OCc1cc(C(=O)NCCN2CCOCC2)no1,-110.7,8.4,-106.5,-215.2,1.1,-290.9,/,/,/,
O=C(Nc1ccccn1)c1ccc(Cl)c(S(=O)(=O)N2CCc3ccccc32)c1,38.1,-0.8,-6.0,-64.2,-6.0,-27.5,/,/,/,
O=C(O)c1ccc(-c2nc3ccccc3s2)o1,-39.0,-13.4,15.4,-6.9,11.5,-10.9,/,/,/,
CC(=C/c1ccccc1)/C=N/n1c(-c2ccncc2)n[nH]c1=S,2.8,-4.2,-29.8,16.0,76.3*,-0.9,78.4*,/,/,Mdm2 MdmX conf=89.2*
COc1ccc([C@]2(C(C)C)ON(c3ccccc3C(F)(F)F)C2=O)cc1,-25.7,-8.3,23.0,20.7,58.3*,66.2*,51.7*,/,/,
Cc1cc(NC(=O)CCC(=O)N(CC(=O)NCC2CCCO2)c2ccc(C(C)C)cc2)no1 (stereo not drawn),-16.9,3.3,3.9,0.6,5.7,-8.3,/,/,/,
CCC(Oc1ccccc1)C(=O)Nc1ncc([N+](=O)[O-])s1 (stereo not drawn),-54.2,-3.3,11.7,-77.3,50.2*,-0.7,46.1*,/,/,
CCc1ccccc1NC(=O)CN(C)C(=O)Cn1ncc(Cl)c(Cl)c1=O,63.9,-1.9,89.3*,97.8*,51.6*,107.1*,55.5*,36.8,105.5*,
CC1=C(C(=O)N2CCCCCC2)CC(CC(=O)NC2CCCC2)C(=O)N1Cc1ccc(C(C)(C)C)cc1 (stereo not drawn),/,/,/,-19.7,/,/,/,/,/,
CCCCNC(=O)c1cnc(Cc2c[nH]c3ccccc23)c(I)c1,-12.7,-5.7,/,-63.8,7.9,-15.8,/,/,/,
SMILES,Shn3 inh set2,KKLEB cytotox,MITF TRPM1 inh,HIF-2a block,CF NFkB inh,Peg3 prom inh,CF NFkB conf,HIF-2a conf,HIF-1a cs,others
C=C1C(=O)C23C(O)C1CCC2C12COC3(O)C(O)C1C(C)(C)CCC2O (stereo not drawn),82.8,-47.6,/,95.4*,81.9*,94.0*,70.1*,93.8*,105.2*,
CCOC(=O)c1cc(C)sc1NC(=O)C(c1ccccc1)c1ccccc1,18.1,-20.8,-1.0,11.7,24.0,19.2,/,/,/,
Cc1nc2c(C)c(C)c(C)c(C)c2nc1C,11.9,-16.2,/,20.9,7.0,6.0,/,/,/,
CCc1ccc(Nc2n[n+](-c3ccccc3)c(-c3c(Cl)cccc3Cl)s2)cc1,91.8*,-41.5,55.9,-57.2,52.0*,96.5*,87.6*,/,/,Mdm2 MdmX conf=101.0*
O=C(Cn1ncc(Cl)c(Cl)c1=O)c1ccc2c(c1)OCCO2,12.0,-37.5,49.5,81.2*,79.0*,90.2*,-1.6,39.5,103.2*,Mdm2 MdmX conf=103.0*
CCCCNc1c(-c2ccc(SC3CCCCC3)c(OC)c2)nc2ccc(C)cn12,71.9,-10.5,-1.5,-24.6,17.2,24.2,/,/,/,
Brc1cccc(CSc2nnc(-c3ccncc3)o2)c1,16.3,10.0,3.6,-8.9,59.1*,-2.9,69.0*,/,/,
C=C1C(=O)O[C@@H]2[C@H]1[C@@H](OC(=O)/C(C)=C/C)C/C(C)=C\C(=O)/C=C(\C)[C@@H]2O,-31.3,-3.5,96.4*,94.9*,85.9*,110.6*,-10.8,72.8*,102.4*,Mdm2 MdmX conf=103.5*
OC(c1ccc(F)cc1)(C1CCCCC1)C(CN1CCOCC1)c1ccccc1 (stereo not drawn),4.8,-5.6,4.9,13.8,2.1,17.6,/,/,/,
COc1ccc(-c2csc3ncnc(Sc4nnnn4C)c23)cc1,18.6,-22.7,6.8,61.7*,58.5*,69.0*,54.2*,62.4*,103.9*,
N/C(=N\N=C/c1ccc(F)cc1)N/N=C\c1ccc(F)cc1,14.0,-16.3,10.2,-99.3,-0.5,23.2,/,/,/,

# Compound activity deposited in PubChem BioAssay by several laboratories.
